Activity change and outcome data for 39 compounds are collected here from PubChem BioAssay AID977622 (Broad Institute, 2014).

A short description of test [1]: wild-type E. coli growth inhibition versus h38 humanized strain – h38 mutant RFP, wild-type GFP, cherry-pick, dose response (AID 977622). The following applies: activity change: E. coli mixed culture, total growth OD600 at 50 uM, at 50 µM.
In test [2] the test system is E. coli h38 humanized mutant ribosome RFP fluorescence, mixed culture, 24 h. The description is as above. The following applies: h38 mutant RFP at 50 uM; at 50 µM.

In all, about 1,900 compounds went through this assay and fewer than 10 were called active. Another 39% or so got no clear call; they are omitted.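 The calls were made as follows: active = Green signal of the normal strain falls at least twice as much as red signal of the resistant mutant, with overall culture growth loss under a set limit; inconclusive = no clear call, values can overlap the other calls; inactive = the rest.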 Only a sample is shown.

As to `CCc1ccc(CN2CCCC(CNS(=O)(=O)c3ccc(OC)cc3)C2)cc1` (stereo not drawn), in test [1], the activity change is -13.3% and the call was inactive. For the same compound, the activity change in test [2] worked out at 9.56%.

As to `COc1ccc(OC)c(NC(=O)COc2ccc(S(=O)(=O)NC(C)C)cc2)c1`, in test [1], the activity change was -14.2% and the compound was classed as inactive.

As to `O=C1CCCc2ccccc2N1Cc1ccccc1`, in test [1], the activity change is -14.6% and the outcome was inactive.

`Cc1cccc(CN2C(=O)c3ccccc3Sc3ccc(C(=O)O)cc32)c1`: in test [1], the activity change was -13.7% and the result was inactive.

With `Cc1noc(C)c1NC(=O)Nc1ccc2c(c1)C(=O)N([C@@H](C)CO)C[C@@H](C)[C@H](CN(C)C(=O)Nc1ccc3c(c1)OCO3)OCCCC[C@@H](C)O2`, in test [1], the activity change is -13.2% and the outcome was inactive. The activity change in test [2] worked out at 26.4%.

Consider `C=CCn1c(C)cc(C(=O)CSc2nnc(C3CC3)n2C2CC2)c1C`, for which, in test [1], the activity change was -20.6% and the compound was called inactive. The activity change in test [2] is -37.4%.

Consider `CN(C)S(=O)(=O)N1CCN(c2ccccc2Cl)CC1`, for which, in test [1], the activity change was -14.9% and the compound was classed as inactive. In addition, the activity change in test [2] is -15.7%.

Regarding `O=C(c1ccc(-n2cccn2)cc1)N1CCc2ccccc2C1`, in test [1], the activity change was -28.7% and the result was inactive. In addition, in test [2], the activity change was -27.7%.

Turning to `Cc1onc(-c2ccccc2Cl)c1C(=O)Nc1ccc(Cl)cn1`, in test [1], the activity change was -9.88% and the compound was called inactive.

For the compound `COc1cc(C#N)ccc1OCC(=O)Nc1cccc(S(=O)(=O)N2CCCC2)c1`, the activity change was -1.82% in test [1] and -20.8% in test [2]. Besides, in test [1], the compound was classed as inactive.

`COc1ccc(C2CC(=O)Oc3cc(C)cc(C)c32)cc1` (stereo not drawn): in test [1], the activity change was -0.711% and the compound was called inactive. For the same compound, in test [2], the activity change was found to be 12.7%.

`O=C(Nc1cc(S(=O)(=O)N2CCOCC2)ccc1N1CCOCC1)c1ccc([N+](=O)[O-])s1`: the activity change in test [1] was -3.16%; in test [2], 13.2%. Moreover, the compound was called inactive in test [1].

On to `COc1ccccc1Cc1c(-c2ccc(F)cc2)nc2ccc(Br)cn12`, for which, in test [1], the activity change is -10.3% and the compound was classed as inactive.

Regarding `CN(C)CCNc1ncnc2c1sc1nc(N3CCCC3)c3c(c12)CC(C)(C)OC3`, the activity change in test [1] was -21.5%; in test [2] it was -11.2%. Further, the outcome in test [1] was inactive.

Consider `Cc1ccccc1NC(=O)c1ccccc1N(C)S(=O)(=O)c1ccccc1`, for which, in test [1], the activity change was -14.8% and the outcome was inactive. For the same compound, the activity change in test [2] was -11.7%.

Consider `O=C1OC[C@@H]2CCCN2C(=O)[C@@H](CC(=O)N(CCO)Cc2ccccc2)C/C=C\C[C@H]1Cc1ccc(F)cc1`, for which the activity change in test [1] was -20.1%; in test [2] it was -35.1%. In test [1], the compound was classed as inactive.

Take `COc1cccc(CN(C)Cc2nc(Cc3ccccc3Cl)no2)c1`: the activity change is -26.5% in test [1] and 24.2% in test [2]. Moreover, the compound was called inactive in test [1].

Regarding `CC(CCc1ccccc1)NC(=O)CCC1CCCC1` (stereo not drawn), in test [1], the activity change was -8.51% and the outcome was inactive. For the same compound, in test [2], the activity change is 4.55%.

`CCNC(=O)C1(C)CCCN(Cc2cccc3ccccc23)C1` (stereo not drawn): the values for the activity change in test [1] and in test [2] were 1.55% and 69.8%, respectively. Also, the outcome in test [1] was inactive.

For the compound `CCS(=O)(=O)N1CCN(c2ccnc3cc(Cl)ccc23)CC1`, in test [1], the activity change is -3.73% and the call was inactive. The activity change in test [2] came to 61.1%.

As to `Cc1ccc(-n2cc(CNCCN3CCOC3=O)c(-c3ccc(F)cc3)n2)cc1`, the activity change in test [1] is -3.42%; in test [2], 31.2%. In addition, the compound was called inactive in test [1].

In the case of `Cc1cc(C)cc(NS(=O)(=O)c2cc(C(=O)NCc3ccccn3)ccc2Cl)c1`, in test [1], the activity change is -24.9% and the compound was classed as inactive. For the same compound, in test [2], the activity change is -5.16%.

With `CCn1c(COc2cccc(OC)c2)nnc1SCC(=O)Nc1cc(OC)ccc1OC`, in test [1], the activity change was -38.2% and the compound was classed as inactive. The activity change in test [2] is -20.2%.

Turning to `C[C@@H]1CN([C@@H](C)CO)S(=O)(=O)c2ccc(Br)cc2O[C@H]1CN(C)C(=O)c1ccccc1`, in test [1], the activity change was -2.07% and the call was inactive.

Turning to `C[C@@H]1CCCCO[C@H](CN(C)C)[C@@H](C)CN([C@H](C)CO)C(=O)c2cc(NC(=O)Nc3cccc4ccccc34)ccc2O1`, the activity change in test [1] came out at 8.4%; in test [2], 44.4%. Besides, the outcome in test [1] was inactive.

Take `O=C(C[n+]1cc(-c2ccc(F)cc2)n2c1CCC2)c1cccs1`: in test [1], the activity change stood at 2.39% and the compound was classed as inactive. Besides, the activity change in test [2] was found to be 21.5%.

As for `C[C@H](CO)N1C[C@H](C)[C@H](CN(C)C(=O)Nc2ccc3c(c2)OCO3)Oc2c(NC(=O)Nc3ccccc3)cccc2C1=O`, in test [1], the activity change is -5.63% and the outcome was inactive. The activity change in test [2] was 44%.

Take `Cc1ccc2oc(=O)n(CCCOc3ccccc3C)c2c1`: in test [1], the activity change was -15.8% and the compound was classed as inactive. For the same compound, in test [2], the activity change is -0.57%.

For `COc1ccc(CN2CCC3CC2c2cc(Cl)ccc23)cc1` (stereo not drawn), the activity change in test [1] is -30.7%; in test [2], -4.61%. For the same compound, the compound was called inactive in test [1].

On to `NS(=O)(=O)c1cc(C(=O)OCC(=O)Nc2ccccc2[N+](=O)[O-])ccc1Cl`, for which, in test [1], the activity change is -8.81% and the outcome was inactive. Also, the activity change in test [2] came out at 1.48%.

In the case of `CC(=O)Oc1ccc(N(c2ccccc2)S(=O)(=O)c2ccc(C)cc2)cc1`, in test [1], the activity change is -32.3% and the result was inactive.

As for `COc1ccc(NC(=O)Nc2cccc3c2O[C@H](CN(C)S(=O)(=O)c2ccc(Cl)cc2)[C@@H](C)CN([C@@H](C)CO)C3=O)cc1`, in test [1], the activity change is -2.69% and the outcome was inactive. Further, in test [2], the activity change is -5.12%.

With `O=C(O)c1ccccc1Nc1cc(Cl)c2nonc2c1[N+](=O)[O-]`, in test [1], the activity change is -25.7% and the result was inactive.

As to `C[C@@H]1CCCCO[C@H](CN(C)C)[C@H](C)CN([C@@H](C)CO)C(=O)c2cc(NC(=O)Nc3cccc4ccccc34)ccc2O1`, in test [1], the activity change amounted to 4.86% and the result was inactive. The activity change in test [2] is 1.63%.

On to `COc1ccc(C#Cc2ccc([C@@H]3[C@@H](CO)N4CCCCN(C(=O)Nc5ccc(F)cc5)C[C@H]34)cc2)cc1`, for which the results for the activity change in test [1] and in test [2] were -49.7% and 97.4%, respectively. In test [1], the compound was classed as inactive.

In the case of `Cc1cccc(Oc2ccc(NC(=O)c3ccccc3C(=O)O)cc2)c1`, in test [1], the activity change is -16.2% and the result was inactive.

On to `CCOCC(=O)Nc1c(C(=O)Nc2ccc3c(c2)OCCO3)oc2ccccc12`, for which, in test [1], the activity change was -44.7% and the compound was called inactive. In test [2], the activity change was 4.56%.

With `COc1cc2c(c(OC)c1OC)C(c1ccc3c(c1)OCO3)CC(=O)O2` (stereo not drawn), in test [1], the activity change is -14.3% and the compound was classed as inactive. For the same compound, in test [2], the activity change turned out to be 37.2%.

For the compound `CCC(C)c1ccccc1NC(=O)c1cccc(-n2cnnn2)c1` (stereo not drawn), in test [1], the activity change was -13.9% and the compound was called inactive. Also, the activity change in test [2] is -4.87%.
